# Source: the supplement of paper PMC11402862
# Assays:
# Assay in all cases: luciferase reporter transactivation, fold of solvent control; higher = stronger receptor activation
# Settings in all cases: HEK293T, exposure time: 24 h
# CAR LBD (GAL4 fusion) = test system: CAR LBD (GAL4 fusion)
# Outline: (§1)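 In 96-well plates, HEK293T cells were transiently transfected with a GAL4 fusion of one human nuclear receptor ligand-binding domain, a GAL4-(UAS)5-TK firefly luciferase reporter and a Renilla luciferase plasmid. After 24 h of exposure to compound at 1 to 500 µM in DMEM with 0.5% DMSO, firefly luciferase was normalised to Renilla luciferase. Transactivation is reported as fold of solvent control, averaged over biological replicates.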
# [1] = test system: LXRalpha LBD (GAL4 fusion)
# Outline: as §1
# [2] = test system: PPARdelta LBD (GAL4 fusion)
# Outline: as §1
# PXR LBD (GAL4 fusion) = PXR LBD (GAL4 fusion) (UniProt O75469)
# Outline: as §1
# RARalpha (GAL4 fusion) = test system: RARalpha (GAL4 fusion)
# Outline: as §1
# PXR LBD (GAL4 fusion), sequence (O75469 whole entry, looked up, the tested form may be a part): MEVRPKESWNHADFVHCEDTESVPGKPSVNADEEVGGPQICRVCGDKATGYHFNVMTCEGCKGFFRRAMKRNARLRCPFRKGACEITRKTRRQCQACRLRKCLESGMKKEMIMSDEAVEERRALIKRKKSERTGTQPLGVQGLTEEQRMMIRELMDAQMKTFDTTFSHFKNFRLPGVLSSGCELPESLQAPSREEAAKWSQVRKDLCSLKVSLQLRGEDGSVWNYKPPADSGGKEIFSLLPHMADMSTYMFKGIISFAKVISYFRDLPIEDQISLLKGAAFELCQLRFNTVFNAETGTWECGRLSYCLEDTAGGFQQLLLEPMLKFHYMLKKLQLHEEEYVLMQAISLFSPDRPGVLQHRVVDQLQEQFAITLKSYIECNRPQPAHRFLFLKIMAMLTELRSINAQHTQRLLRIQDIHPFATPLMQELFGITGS
smiles,measurement,setting,value
NS(=O)(=O)C(F)(F)C(F)(F)C(F)(F)C(F)(F)C(F)(F)C(F)(F)C(F)(F)C(F)(F)F [perfluorooctane sulfonamide],luciferase reporter transactivation,CAR LBD (GAL4 fusion); concentration: 1 µM,1.08
same,luciferase reporter transactivation,CAR LBD (GAL4 fusion); concentration: 2.5 µM,1.29
same,luciferase reporter transactivation,CAR LBD (GAL4 fusion); concentration: 5 µM,1.18
same,luciferase reporter transactivation,CAR LBD (GAL4 fusion); concentration: 10 µM,1.06
same,luciferase reporter transactivation,CAR LBD (GAL4 fusion); concentration: 100 µM,0.995
same,luciferase reporter transactivation,[1]; concentration: 1 µM,1.05
same,luciferase reporter transactivation,[1]; concentration: 2.5 µM,0.997
same,luciferase reporter transactivation,[1]; concentration: 5 µM,1.08
same,luciferase reporter transactivation,[1]; concentration: 10 µM,1.03
same,luciferase reporter transactivation,[1]; concentration: 100 µM,1.09
same,luciferase reporter transactivation,[2]; concentration: 1 µM,1.15
same,luciferase reporter transactivation,[2]; concentration: 2.5 µM,1.03
same,luciferase reporter transactivation,[2]; concentration: 5 µM,0.974
same,luciferase reporter transactivation,[2]; concentration: 10 µM,0.826
same,luciferase reporter transactivation,[2]; concentration: 100 µM,0.935
same,luciferase reporter transactivation,PXR LBD (GAL4 fusion); concentration: 1 µM,0.779
same,luciferase reporter transactivation,PXR LBD (GAL4 fusion); concentration: 2.5 µM,0.819
same,luciferase reporter transactivation,PXR LBD (GAL4 fusion); concentration: 5 µM,0.699
same,luciferase reporter transactivation,PXR LBD (GAL4 fusion); concentration: 10 µM,0.703
same,luciferase reporter transactivation,PXR LBD (GAL4 fusion); concentration: 100 µM,0.74
same,luciferase reporter transactivation,RARalpha (GAL4 fusion); concentration: 1 µM,1.02
same,luciferase reporter transactivation,RARalpha (GAL4 fusion); concentration: 2.5 µM,0.969
same,luciferase reporter transactivation,RARalpha (GAL4 fusion); concentration: 5 µM,1.32
same,luciferase reporter transactivation,RARalpha (GAL4 fusion); concentration: 10 µM,1.47
same,luciferase reporter transactivation,RARalpha (GAL4 fusion); concentration: 100 µM,1.71
O=C(O)C(F)(F)C(F)(F)F [perfluoropropanoic acid],luciferase reporter transactivation,CAR LBD (GAL4 fusion); concentration: 1 µM,0.94
same,luciferase reporter transactivation,CAR LBD (GAL4 fusion); concentration: 5 µM,0.855
same,luciferase reporter transactivation,CAR LBD (GAL4 fusion); concentration: 10 µM,0.923
same,luciferase reporter transactivation,CAR LBD (GAL4 fusion); concentration: 25 µM,0.983
same,luciferase reporter transactivation,CAR LBD (GAL4 fusion); concentration: 50 µM,1.12
same,luciferase reporter transactivation,CAR LBD (GAL4 fusion); concentration: 100 µM,1.11
same,luciferase reporter transactivation,CAR LBD (GAL4 fusion); concentration: 250 µM,1.15
same,luciferase reporter transactivation,CAR LBD (GAL4 fusion); concentration: 500 µM,1.31
same,luciferase reporter transactivation,[1]; concentration: 1 µM,0.9
same,luciferase reporter transactivation,[1]; concentration: 5 µM,0.907
same,luciferase reporter transactivation,[1]; concentration: 10 µM,0.949
same,luciferase reporter transactivation,[1]; concentration: 25 µM,0.933
same,luciferase reporter transactivation,[1]; concentration: 50 µM,1
same,luciferase reporter transactivation,[1]; concentration: 100 µM,0.953
same,luciferase reporter transactivation,[1]; concentration: 250 µM,0.94
same,luciferase reporter transactivation,[1]; concentration: 500 µM,0.97
same,luciferase reporter transactivation,[2]; concentration: 1 µM,0.959
same,luciferase reporter transactivation,[2]; concentration: 5 µM,1.14
same,luciferase reporter transactivation,[2]; concentration: 10 µM,1.27
same,luciferase reporter transactivation,[2]; concentration: 25 µM,1.2
same,luciferase reporter transactivation,[2]; concentration: 50 µM,1.26
same,luciferase reporter transactivation,[2]; concentration: 100 µM,1.21
same,luciferase reporter transactivation,[2]; concentration: 250 µM,1.22
same,luciferase reporter transactivation,[2]; concentration: 500 µM,1.31
same,luciferase reporter transactivation,PXR LBD (GAL4 fusion); concentration: 1 µM,0.362
same,luciferase reporter transactivation,PXR LBD (GAL4 fusion); concentration: 5 µM,0.532
same,luciferase reporter transactivation,PXR LBD (GAL4 fusion); concentration: 10 µM,0.495
same,luciferase reporter transactivation,PXR LBD (GAL4 fusion); concentration: 25 µM,0.632
same,luciferase reporter transactivation,PXR LBD (GAL4 fusion); concentration: 50 µM,0.626
same,luciferase reporter transactivation,PXR LBD (GAL4 fusion); concentration: 100 µM,0.695
same,luciferase reporter transactivation,PXR LBD (GAL4 fusion); concentration: 250 µM,0.601
same,luciferase reporter transactivation,PXR LBD (GAL4 fusion); concentration: 500 µM,0.727
same,luciferase reporter transactivation,RARalpha (GAL4 fusion); concentration: 1 µM,0.332
same,luciferase reporter transactivation,RARalpha (GAL4 fusion); concentration: 5 µM,0.321
same,luciferase reporter transactivation,RARalpha (GAL4 fusion); concentration: 10 µM,0.367
same,luciferase reporter transactivation,RARalpha (GAL4 fusion); concentration: 25 µM,0.387
same,luciferase reporter transactivation,RARalpha (GAL4 fusion); concentration: 50 µM,0.632
same,luciferase reporter transactivation,RARalpha (GAL4 fusion); concentration: 100 µM,0.652
same,luciferase reporter transactivation,RARalpha (GAL4 fusion); concentration: 250 µM,0.977
same,luciferase reporter transactivation,RARalpha (GAL4 fusion); concentration: 500 µM,0.946
